Assay [1] is described as follows: antimalarial activity against Dd2 strain (AID 2302;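 active = growth inhibition above 50% at the single 2 µM test dose, taken to imply half-maximal potency below 2 µM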;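 note: 0% = DMSO untreated growth and 100% = chloroquine plus artemisinin killed control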). Conditions: P. falciparum Dd2 in RBCs, LDH growth readout, 72 h; at 2 µM; active compounds read high.
Assay [2] in a line: HepG2 cytotoxicity, primary screen, cytotoxicity control for P. falciparum antimalarial project, cell-based, ATP luminescence (AID 2303;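 active = inhibition above 50%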;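 note: 0% = DMSO wells and 100% = digitonin-killed cells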). Conditions: HepG2 viability, 24-48 h, at 10 µM, active compounds read high.
The target in assay [3] is L-lactate dehydrogenase (Plasmodium falciparum (isolate CDC / Honduras)) (UniProt Q27743). Kind of assay: PfLDH activity inhibition – cell lysate, 3D7 strain, counter-screen for P. falciparum growth inhibition project (AID 2304).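 Note: 0% = vehicle and 100% = reference inhibitor.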 Conditions: P. falciparum 3D7 crude extract, LDH APAD/NBT absorbance; at 2 µM; active compounds read high. A general note: The purpose of a counterscreen is to sort out artefacts and off-target activity.

Assay [4] in a line: inhibition of 3D7 malaria parasite growth – strain 3D7 (AID 2306).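 Note: 0% = DMSO wells and 100% = chloroquine plus artemisinin control wells.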 To be noted: P. falciparum 3D7 erythrocytic growth, LDH absorbance, 72 h; at 2 µM; active compounds read high.
The target of assay [5] is Calcium-dependent protein kinase 1 (Plasmodium falciparum (isolate 3D7)) (UniProt P62344). Kind of assay: PfCDPK1 kinase inhibitors, biochemical, TCAMS library (AID 1159585; cut-off not given, nearly all actives have IC50 up to about 0.98 µM;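 note: inhibitors leave more ATP so luminescence rises with inhibition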). Conditions: recombinant PfCDPK1, Kinase-Glo ATP depletion luminescence. (Kinase-Glo reads ATP consumption through a luciferase reaction.)
Assay [6] concerns the target Plasmodium falciparum protein kinase 6 (PK6, PF3D7_1337100) (UniProt Q8IDW1). Kind of assay: PfPK6 kinase inhibitors, biochemical, TCAMS library (AID 1159586). To be noted: recombinant PfPK6, Kinase-Glo ATP depletion luminescence.
Assay [7] addresses Protein kinase 7 (PK7), Plasmodium falciparum 3D7 (PF3D7_0213400) (UniProt Q7YTF7). Kind of assay: inhibition of Plasmodium PK7 catalytic activity – biochemical, TCAMS antimalarial set, Kinase-Glo luminescence (AID 1159587). To be noted: recombinant PfPK7, Kinase-Glo ATP depletion luminescence.
Assay [8] has as its target Calcium-dependent protein kinase 4 (Plasmodium falciparum (isolate 3D7)) (UniProt Q8IBS5). Kind of assay: PfCDPK4 kinase inhibitors, biochemical, TCAMS library (AID 1159588; cut-off not given, nearly all actives have IC50 up to about 0.91 µM). Conditions: recombinant PfCDPK4, Kinase-Glo ATP depletion luminescence.

Unmarked numbers belong to inactive results. For some of these results: Results with a measured potency or affinity are listed apart. Calls of active or inactive are those of the source. Unless noted, the rule behind the calls is not given here.

Sequence of Plasmodium falciparum protein kinase 6 (PK6, PF3D7_1337100) (Q8IDW1 1-305): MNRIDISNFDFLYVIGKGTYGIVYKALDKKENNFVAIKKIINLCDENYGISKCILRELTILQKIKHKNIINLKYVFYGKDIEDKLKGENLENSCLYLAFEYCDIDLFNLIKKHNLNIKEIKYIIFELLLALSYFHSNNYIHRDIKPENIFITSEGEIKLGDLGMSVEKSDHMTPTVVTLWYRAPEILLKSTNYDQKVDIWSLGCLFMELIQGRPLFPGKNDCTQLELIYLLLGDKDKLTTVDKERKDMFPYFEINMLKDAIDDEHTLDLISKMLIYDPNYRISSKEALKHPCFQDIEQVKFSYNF
Sequence of Calcium-dependent protein kinase 1 (Plasmodium falciparum (isolate 3D7)) (P62344 whole entry, looked up): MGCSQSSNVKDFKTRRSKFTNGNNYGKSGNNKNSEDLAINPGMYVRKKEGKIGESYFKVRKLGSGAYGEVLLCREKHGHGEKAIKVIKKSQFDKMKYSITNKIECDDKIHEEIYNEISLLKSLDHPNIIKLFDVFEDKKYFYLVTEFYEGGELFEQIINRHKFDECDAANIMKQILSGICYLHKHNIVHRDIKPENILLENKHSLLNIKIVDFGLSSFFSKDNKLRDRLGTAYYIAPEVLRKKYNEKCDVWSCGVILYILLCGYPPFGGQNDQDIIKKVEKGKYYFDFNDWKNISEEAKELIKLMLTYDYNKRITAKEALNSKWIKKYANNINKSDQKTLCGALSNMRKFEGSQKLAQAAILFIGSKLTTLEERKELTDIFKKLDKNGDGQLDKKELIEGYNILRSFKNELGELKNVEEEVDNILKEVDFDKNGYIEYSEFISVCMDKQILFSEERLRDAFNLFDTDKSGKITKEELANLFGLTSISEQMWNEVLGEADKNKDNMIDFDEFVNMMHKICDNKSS
Sequence of L-lactate dehydrogenase (Plasmodium falciparum (isolate CDC / Honduras)) (Q27743 whole entry, looked up): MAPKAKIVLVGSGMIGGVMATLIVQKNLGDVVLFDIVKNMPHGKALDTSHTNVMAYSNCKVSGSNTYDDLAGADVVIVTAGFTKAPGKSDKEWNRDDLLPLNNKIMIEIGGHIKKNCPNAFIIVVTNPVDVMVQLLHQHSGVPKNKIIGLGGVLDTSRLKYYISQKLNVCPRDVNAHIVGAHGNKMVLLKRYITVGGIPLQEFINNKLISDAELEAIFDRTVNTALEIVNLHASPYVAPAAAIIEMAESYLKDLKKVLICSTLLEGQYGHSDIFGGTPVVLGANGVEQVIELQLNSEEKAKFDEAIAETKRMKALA
Sequence of Calcium-dependent protein kinase 4 (Plasmodium falciparum (isolate 3D7)) (Q8IBS5 whole entry, looked up): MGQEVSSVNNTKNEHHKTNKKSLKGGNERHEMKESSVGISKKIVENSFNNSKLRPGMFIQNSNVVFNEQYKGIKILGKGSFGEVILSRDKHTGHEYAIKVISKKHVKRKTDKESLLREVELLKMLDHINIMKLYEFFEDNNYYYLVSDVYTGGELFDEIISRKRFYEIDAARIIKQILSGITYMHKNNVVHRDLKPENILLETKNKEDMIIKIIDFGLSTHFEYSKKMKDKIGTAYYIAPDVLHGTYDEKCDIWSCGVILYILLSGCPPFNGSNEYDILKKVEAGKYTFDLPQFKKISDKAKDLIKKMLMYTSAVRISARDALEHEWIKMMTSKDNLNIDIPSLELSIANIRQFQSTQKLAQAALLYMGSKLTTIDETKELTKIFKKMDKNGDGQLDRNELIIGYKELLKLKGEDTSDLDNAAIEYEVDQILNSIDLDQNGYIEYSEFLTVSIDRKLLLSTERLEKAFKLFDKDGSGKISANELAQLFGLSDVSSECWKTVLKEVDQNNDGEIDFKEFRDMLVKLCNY
Sequence of Protein kinase 7 (PK7), Plasmodium falciparum 3D7 (PF3D7_0213400) (Q7YTF7 1-343): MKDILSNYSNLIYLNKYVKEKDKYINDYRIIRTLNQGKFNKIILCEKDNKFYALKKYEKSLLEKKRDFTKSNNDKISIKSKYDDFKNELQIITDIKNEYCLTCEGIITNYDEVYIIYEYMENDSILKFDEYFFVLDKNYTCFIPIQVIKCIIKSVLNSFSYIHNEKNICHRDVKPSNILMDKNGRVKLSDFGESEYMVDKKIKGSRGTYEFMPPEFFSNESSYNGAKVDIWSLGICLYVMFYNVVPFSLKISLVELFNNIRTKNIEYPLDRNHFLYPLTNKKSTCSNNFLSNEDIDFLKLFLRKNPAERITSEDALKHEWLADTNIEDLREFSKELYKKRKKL

What is called inhibition is the drop in the measured response relative to a control, in per cent. Take `CCCCCCCN1CC[C@H](NC(=O)Nc2ccnc3ccc(OC)cc23)[C@H](C(=O)OCC)C1`: the growth inhibition was 73% (active) in assay [1] and 101% (active) in assay [4]. Further, the inhibition was 11% in assay [2] and 7% in assay [3]. Also, the result in assay [5], in assay [6], in assay [7] and in assay [8] was inactive.

Regarding `COc1ccc(CCNc2nc(SCc3ccccc3Cl)nc3ccccc23)cc1OC`, the growth inhibition in assay [1] was 2%; in assay [4] it was 94% (active). In addition, the inhibition was 27% in assay [2] and 0% in assay [3]. For the same molecule, the outcome in assay [5], in assay [6], in assay [7] and in assay [8] was inactive.

Turning to `COc1ccc(Cl)cc1NC(=O)C(C)N1CCN(S(=O)(=O)c2ccccc2F)CC1` (stereo not given), the growth inhibition in assay [1] is 66% (active); in assay [4], 93% (active). Further, the inhibition was 5% in assay [2] and 4% in assay [3]. Further, the result in assay [5], in assay [6], in assay [7] and in assay [8] was inactive.

On to `O=C1NC(c2ccccc2)C2(CCN(CC(O)COc3cccc4ncccc34)CC2)O1` (stereo not given), for which the growth inhibition in assay [1] was 95% (active); in assay [4], 92% (active). Besides, the inhibition in assay [2] is 5%; in assay [3], -4%. In addition, the outcome in assay [5], in assay [6], in assay [7] and in assay [8] was inactive.

Regarding `O=C(Nc1cccc(-c2ccc(-c3nc4ccc(C(F)(F)F)cc4[nH]3)s2)c1)c1cnc[nH]1`, the values for the growth inhibition in assay [1] and in assay [4] were 36% and 89% (active), respectively. For the same molecule, the inhibition is 55% (active) in assay [2] and -3% in assay [3]. Moreover, the result in assay [5], in assay [6], in assay [7] and in assay [8] was inactive.

In the case of `Cn1cncc1C(=O)Nc1cccc(-c2ccc(-c3nc4ccccc4[nH]3)s2)c1`, the results for the growth inhibition in assay [1] and in assay [4] were 25% and 102% (active), respectively. In addition, the inhibition in assay [2] and in assay [3] was -3% in each case. For the same molecule, the outcome in assay [5], in assay [6], in assay [7] and in assay [8] was inactive.

For the molecule `CC(C)[C@H](NC(=O)c1ccc(O)c(-c2cccc(C(F)(F)F)c2)c1)C(=O)NC1CCCc2ccccc21` (stereo not given in full), the growth inhibition in assay [1] was 25%; in assay [4], 82% (active). Further, the inhibition in assay [2] is 2%; in assay [3] it was 7%. In addition, the result in assay [5], in assay [6], in assay [7] and in assay [8] was inactive.

For the molecule `O=C(/C=C/c1ccc(Cl)c(Cl)c1)NCCCCCN1CCCN(C(=O)Nc2ccc([N+](=O)[O-])cc2)CC1`, the results for the growth inhibition in assay [1] and in assay [4] were 28% and 97% (active), respectively. For the same molecule, the results for the inhibition in assay [2] and in assay [3] were 32% and -1%, respectively. The result in assay [5], in assay [6], in assay [7] and in assay [8] was inactive.

For `COc1ccccc1-c1cccc(-c2cccc(NC(=O)c3ccc([N+](=O)[O-])o3)c2)n1`, the growth inhibition in assay [1] is 59% (active); in assay [4] it was 97% (active). The inhibition in assay [2] is 78% (active); in assay [3], -1%. For the same molecule, the outcome in assay [5], in assay [6], in assay [7] and in assay [8] was inactive.

For the molecule `Clc1ccccc1CNc1noc(-c2sccc2Br)n1`, the growth inhibition is 93% (active) in assay [1] and 97% (active) in assay [4]. Moreover, the inhibition in assay [2] was 0%; in assay [3], -7%. Further, the result in assay [5], in assay [6], in assay [7] and in assay [8] was inactive.

As for `COc1cc(NC(=O)c2cc([N+](=O)[O-])ccc2NC(=O)CNC2CCCCC2C)cc(OC)c1` (stereo not given), the growth inhibition in assay [1] was 78% (active); in assay [4], 87% (active). For the same molecule, the inhibition is -2% in assay [2] and 3% in assay [3]. For the same molecule, the outcome in assay [5], in assay [6], in assay [7] and in assay [8] was inactive.

Take `NC(=O)c1ccc(-c2ccc3ccnc(N)c3c2)cc1`: the figures for the growth inhibition in assay [1] and in assay [4] were 98% (active) and 101% (active), respectively. Moreover, the inhibition in assay [2] is 56% (active); in assay [3], -2%. Moreover, the result in assay [5], in assay [6], in assay [7] and in assay [8] was inactive.

`O=C(c1cccc(-c2cccc(-c3nc4ccc(F)cc4[nH]3)c2)c1)N1CCCCC1CN1CCC(O)C1` (stereo not given): the growth inhibition was 100% (active) in assay [1] and 90% (active) in assay [4]. In addition, the inhibition in assay [2] was 36%; in assay [3], -5%. In addition, the outcome in assay [5], in assay [6], in assay [7] and in assay [8] was inactive.

With `COc1cc(F)c2ncc(Cl)c([C@H](O)CN3CCC(NCc4ccc5c(n4)NC(=O)CO5)CC3)c2c1`, the growth inhibition in assay [1] and in assay [4] was 99% (active) throughout. Also, the inhibition in assay [2] is 14%; in assay [3], -1%. In addition, the result in assay [5], in assay [6], in assay [7] and in assay [8] was inactive.

For `Cc1nc(N)nc(N)c1OCc1cccc2c1ccc1ccccc12`, the growth inhibition in assay [1] is 16%; in assay [4] it was 95% (active). Further, the inhibition in assay [2] is 54% (active); in assay [3] it was 1%. The result in assay [5], in assay [6], in assay [7] and in assay [8] was inactive.

In the case of `COc1c(CNCCCCCCNCc2cc(Cl)c3ccccc3c2OC)cc(Cl)c2ccccc12`, the growth inhibition in assay [1] is 45%; in assay [4], 96% (active). Besides, the values for the inhibition in assay [2] and in assay [3] were 100% (active) and -4%, respectively. Besides, the outcome in assay [5], in assay [6], in assay [7] and in assay [8] was inactive.

As for `c1cncc(CCNCc2ccc(-c3ccc(-c4nc5ccccc5[nH]4)s3)cc2)c1`, the figures for the growth inhibition in assay [1] and in assay [4] were 99% (active) and 101% (active), respectively. In addition, the inhibition in assay [2] is 35%; in assay [3] it was -3%. Also, the outcome in assay [5], in assay [6], in assay [7] and in assay [8] was inactive.

`CCc1ccc(NC(=O)c2ccc(CN3CCCN(Cc4cccc(Cl)c4)CC3)cc2)cc1`: the growth inhibition in assay [1] was 2%; in assay [4], 84% (active). The figures for the inhibition in assay [2] and in assay [3] were 50% (active) and 5%, respectively. Moreover, the outcome in assay [5], in assay [6], in assay [7] and in assay [8] was inactive.

For `Cc1ccc(NC(=O)NC2CCN(c3ccnc4cc(Cl)ccc34)C2)cc1` (stereo not given), the growth inhibition is 96% (active) in assay [1] and 101% (active) in assay [4]. For the same molecule, the inhibition in assay [2] was 19%; in assay [3], 5%. Also, the outcome in assay [5], in assay [6], in assay [7] and in assay [8] was inactive.

Regarding `COc1ccc2ncc(F)c(CCN3C[C@H](CNCc4cc(C#N)c5c(c4)OCCO5)[C@H](O)C3)c2n1`, the growth inhibition in assay [1] is 64% (active); in assay [4] it was 100% (active). For the same molecule, the inhibition in assay [2] is 7%; in assay [3], -5%. Also, the result in assay [5], in assay [6], in assay [7] and in assay [8] was inactive.

(Values after PubChem BioAssay.)
